Screens (PubChem)
Shown are actives, neighbours in structure and some others; about 4.5% of the full set was active somewhere.
DAX1 inh-1 = inhibits human nuclear receptor DAX1. P51843. HEK293 Gal4-DAX1 luciferase reporter, luminescence. inhibition, % at 6.75 µM. actives 0.99% (n = 340,000);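 active = inhibition above the mean over all tested compounds plus 3 SD, cut at about 4.2% in these data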;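 note: inhibition shows as a rise in luminescence from relieved DAX1 repression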
DAX1 inh-2 = DAX1 (NR0B1) inhibition, primary screen. actives 1.1% (n = 370,000). inhibition, % at 6.8 µM. HEK293T StAR-luciferase reporter, SF-1/DAX-1 repression relief. AID 652010;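 active = inhibition above the mean over all tested compounds plus 3 SD, cut at about 3.6% in these data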;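 note: higher inhibition means more luminescence from relief of DAX-1 repression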
hcDAF12 agonist = activates DAF-12 receptor from parasite H. contortus | HEK293 hcDAF-12 lit1-tk-luc reporter, luminescence; 0% DMSO, 100% Δ7-dafachronic acid | activation, % at 6.8 µM | actives 1.4% (n = 370,000);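 active = activation above the mean of all tested compounds plus 3 SD, cut at about 5.5% in these data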
hgDAF-12 ag = activates the H. glycines DAF-12 receptor ligand-binding domain; HEK293 GAL4-hgDAF12 UAS-luciferase reporter, agonist luminescence; normalized to butyrate control; activation, % at 6.8 µM; actives 1.8% (n = 370,000);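 active = activation above a cutoff set at the mean of all screened compounds plus 3 SD, cut at about 10% in these data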
ssDAF-12 act = S. stercoralis DAF-12 activation, primary screen; HEK293 ssDAF-12/GRIP1 lit1-tk-luc reporter, luminescence; % of 3 µM dafachronic acid response; AID 652126; activation, % at 6.8 µM; actives 1% (n = 370,000);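 active = activation above the mean over all tested compounds plus 3 SD, cut at about 0.9% in these data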
GAA850 FXN act = increases GAA850 frataxin promoter reporter activity; HEK293 lucGAA850 FXN promoter luciferase reporter, 24 h; percent of 10 µM SAHA response; activation, % at 6 µM; actives 0.56% (n = 360,000); AID 540364;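 active = activation above the average of all compounds screened plus 3 SD, cutoff fixed separately per campaign, cut at about 7.5% in these data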
LXR ag = activates human LXR-beta, counter-screen for hcDAF-12 agonists. shares compounds with hcDAF12 agonist. HEK293 Gal4-LXR tk-luc reporter, luminescence, 24 h; normalized: DMSO 0%, positive control 100%. activation, % at 6.8 µM. 3,400 tested, under 10 active;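 active = mean percent activation of the reporter above a cutoff set as the average over tested compounds plus their standard deviation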
Target sequence (P55055 whole entry, looked up, the tested form may be a part): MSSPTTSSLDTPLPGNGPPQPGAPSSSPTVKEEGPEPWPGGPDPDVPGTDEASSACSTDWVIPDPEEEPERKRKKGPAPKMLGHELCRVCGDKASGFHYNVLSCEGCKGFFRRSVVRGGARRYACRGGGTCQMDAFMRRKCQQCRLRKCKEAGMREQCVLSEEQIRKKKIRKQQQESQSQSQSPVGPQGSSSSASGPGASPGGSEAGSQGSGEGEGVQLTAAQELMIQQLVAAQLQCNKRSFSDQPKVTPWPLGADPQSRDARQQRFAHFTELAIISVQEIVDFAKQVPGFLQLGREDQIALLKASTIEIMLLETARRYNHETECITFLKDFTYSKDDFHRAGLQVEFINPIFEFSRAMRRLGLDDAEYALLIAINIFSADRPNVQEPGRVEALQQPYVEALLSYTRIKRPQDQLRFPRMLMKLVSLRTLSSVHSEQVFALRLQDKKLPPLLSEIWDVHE
hcDAF12 ag = hcDAF-12 agonism, confirmation assay; HEK293 hcDAF-12 lit1-tk-luc reporter, luminescence; % of Δ7-dafachronic acid response; actives 61% (n = 3,400); shares compounds with hcDAF12 agonist; activation, % at 6.8 µM;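 active = mean activation across triplicate tests above the threshold derived from the earlier primary screen, cut at about 5.5% in these data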
Numbers stand for hits; n = inactive; x = no result given.

SMILES	DAX1 inh-1	DAX1 inh-2	hcDAF12 agonist	hgDAF-12 ag	ssDAF-12 act	GAA850 FXN act	LXR ag	hcDAF12 ag
Cc1nnc(SCC(=O)c2ccc(Cl)cc2)n(N)c1=O	n	n	9.6	n	n	n	n	n
CC(C)(C)c1cccc(N/C(=C\C(=O)c2ccccc2)c2ccccc2)c1	x	n	n	n	n	x	x	x
O=C(Nc1cccn2ncnc12)c1ccc(Cl)cc1	n	n	n	n	n	n	x	x
O=C(O)c1ccc2c(c1Nc1ccccc1)C(=O)c1ccccc1C2=O	4.4	n	7.5	n	n	n	n	n
CCNC(=S)NNC(=O)c1cc(-c2cccc(OC)c2)nc2ccccc12	n	n	n	n	n	n	x	x
O=C(Cn1cc([N+](=O)[O-])cn1)NCc1cc2ccccc2[nH]1	n	n	8.0	n	n	n	n	n
Cc1cc(C)n(CCC(=O)N2CCc3ccccc32)n1	n	n	6.9	n	n	n	n	n
COc1ccc(C(C)(C)C)cc1NC(=O)CNc1cccc2ccccc12	n	n	7.6	n	n	n	n	n
Cc1nn(CCC(=O)NNC(=O)NCc2ccccc2)c(C)c1[N+](=O)[O-]	x	n	n	n	n	x	x	x
Cc1cc(N=Nc2ccc(C)c(N=Nc3cc(C)c(N)cc3N)c2)c(N)cc1N	n	n	7.3	13	n	n	n	12
O=C(N/N=C/c1sc(N2CCCCC2)nc1-c1cccs1)C1CC1	n	n	n	n	n	n	x	x
O=c1c(=NNc2ccccc2Cl)c(=O)c2ccccc12	n	n	7.9	n	n	n	n	24
COc1nc2c(C)cccc2cc1-c1noc(-c2ccco2)n1	n	n	6.9	n	n	n	n	n
N#CC(c1cccc(C(F)(F)F)c1)(c1ncc(C(F)(F)F)cc1Cl)N1CCOCC1 (configuration not stated)	n	n	n	n	n	n	x	x
Cc1ccnc2ccc(-c3nc4ccccc4o3)cc12	n	n	7.8	13	1.0	n	n	12
CCCOC(=O)c1ccc(NC(=O)COC)cc1	n	n	n	n	n	n	x	x
COc1ccc(-c2cc(C(=O)N3CCCCCC3)no2)cc1	6.2	n	7.6	n	n	n	n	n
Cc1cc(-c2n[nH]c(=S)n2N=Cc2ccc(-c3ccccc3)cc2)n[nH]1	x	n	n	n	n	x	x	x
CC(=O)N=c1sc2c3ccccc3ccc2n1C	n	n	7.5	n	n	n	n	n
C/C(=N\NC(=O)c1cccc([N+](=O)[O-])c1)c1ccncc1	n	n	n	n	n	n	x	x
CC(/C=N/Nc1nc(C)cc(=O)[nH]1)=C\c1ccccc1	n	n	n	n	n	n	x	x
COc1ccc(Cn2cc(CN3[C@H](C)COc4cc(Br)ccc4S3(=O)=O)nn2)cc1	x	n	n	n	n	x	x	x
CCOC(=O)C1CCN(S(=O)(=O)c2cccc(-c3cn4cc(C)ccc4n3)c2)CC1	n	n	n	n	n	n	x	x
CCCCN(C(=O)c1cc(CC)c(C)s1)c1c(N)n(CCC)c(=O)[nH]c1=O	n	n	n	n	n	n	x	x
O=C(CSCC(=O)Nc1nc(-c2ccc3c(c2)OCO3)cs1)Nc1nccs1	n	n	8.4	n	n	n	n	n
COc1ccccc1CCn1cnc(-c2ccc(Br)cc2)c1CC(C)C	x	n	n	n	n	x	x	x
COc1cccc(N2CCN(CC(=O)NCc3c(F)cccc3F)CC2)c1	x	n	n	n	n	x	x	x
Cc1ccc(Nc2nnc(SCC(=O)NCCN3C(=O)CSC3=O)s2)cc1C	n	n	12.2	10.8	n	n	n	n
